Measurements published in PubChem BioAssay (Tox21).
Results filed as inconclusive are left out. Active and inactive are the calls of the source. Unless noted, the call rests on the fitted dose curve; in most records, active means well fitted curve in the direction sought with a large enough effect in the repeat runs; inconclusive means weak or mixed curves; inactive means no such curve, though single readings can be large; an effect the other way counts as inactive or inconclusive.

Legend:
[1] = qHTS assay to identify small molecule agonists of the RXR signaling pathway - cell viability counter screen (AID 1159529); further: nearly all actives have a fitted effect of over 50% in size; further: potency means the concentration at half of the fitted maximal effect
How it was run: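 Cell viability is measured by CellTiter-Glo luminescence, 30 min at room temperature, in wells already read for beta-lactamase. Engineered HEK 293T cells (RXR-alpha-UAS-bla) are dosed 16 hr at 37 C. Tetraoctyl ammonium bromide serves as positive control.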

[2] = qHTS assay to identify small molecule antagonists of the retinoid acid receptor (RAR) signaling pathway - cell viability counter screen (AID 1159551); further: nearly all actives have a fitted effect of over 35% in size
How it was run: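 Luminescent ATP quantitation (CellTiter-Glo) gave cell viability in C3RL4 cells exposed to test chemicals for 6 h at 37 C alongside 1 uM final retinol.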

[3] = qHTS assay to identify small molecule antagonists of the retinoic acid receptor (RAR) signaling pathway (AID 1159552; further: nearly all actives have a fitted effect of over 50% in size; further: potency means the concentration at half of the fitted maximal effect)
How it was run: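 Quantitative HTS in C3RL4 RARE-luciferase reporter cells. Compounds were added with 1 uM (final) retinol; luminescence was read after 6 hr.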

[4] = qHTS assay to identify small molecule agonists of the retinoic acid receptor (RAR) signaling pathway (AID 1159553); settings: C3RL4 RARE luciferase reporter, agonist, 6 h; activation: at 73.3 µM (top of the series); further: potency means the concentration at half of the fitted maximal effect
How it was run: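 Luminescence from a RARE-driven luciferase reporter in C3RL4 cells served as the read-out, measured after 30 min with detection reagent at room temperature. Compounds in DMSO were applied for 6 hr at 37 C following overnight seeding.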

[5] = qHTS assay to identify small molecule antagonists of the estrogen related receptor (ERR) signaling pathway - cell viability counter screen (AID 1224818);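 further: viability measured after 17.5 h of compound exposure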
How it was run: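 Multiplexed counter screen to separate cytotoxic compounds from true ERR modulators. ERR cells received DMSO-dissolved compounds after a 6 h pre-incubation, were exposed 17.5 h at 37 C, then assayed with CellTiter-Fluor fluorescence.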

[6] = qHTS assay to identify small molecule antagonists of the estrogen related receptor signaling pathway with the pleiotropic PPARgamma coactivator (PGC) cell viability counter screen (AID 1224822;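 further: viability read after 17.5 h compound exposure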)
How it was run: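 Cells: PGC/ERR, 2,000/well, 1536-well format. Pre-incubation 6 h, 37 C/5% CO2. Compound exposure 17.5 h, 37 C. Detection: CellTiter-Fluor, 30 min, fluorescence.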

[7] = qHTS assay to identify small molecule antagonists of the estrogen related receptor (ERR) signaling pathway (AID 1224819;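 further: luminescence from an ERR-driven luciferase reporter measured with One-Glo reagent; nearly all actives have a fitted effect of over 50% in size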)
How it was run: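 Seed ERR cells 2,000/well; rest 6 h at 37 C/5% CO2; pin compounds in DMSO; incubate 18 h at 37 C; add One-Glo; wait 30 min at room temperature; measure luminescence.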

[8] = qHTS assay to identify small molecule agonists of the estrogen related receptor (ERR) signaling pathway (AID 1224820)
How it was run: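 ERR reporter cell line (from NTP), 2,000 cells/well, incubated 6 h before compound addition, then 18 h at 37 C. Luminescence measured 30 min after One-Glo reagent at room temperature.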

[9] = tested on: estrogen-related receptor alpha (ERRalpha) with PGC-1alpha coactivator, human; experiment: qHTS assay to identify small molecule antagonists of the estrogen related receptor signaling pathway with the pleiotropic PPARgamma coactivator (PGC) (AID 1224821; calls by dose curve;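 further: lower luminescence signal means antagonism of PGC/ERR signalling; nearly all actives have a fitted effect of over 50% in size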)
How it was run: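 PGC/ERR reporter cell line, plated 6 h before compound addition, then exposed 18 h at 37 °C. Luciferase activity read by luminescence 30 min after One-Glo addition; decrease indicates antagonism.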

Measured: Potency

CC1CC(OC(=O)C(O)c2ccccc2)CC(C)(C)N1C (stereo unspecified)
inactive: [1] | [2] | [3] | [4]

CN1CCCC(n2nc(Cc3ccc(Cl)cc3)c3ccccc3c2=O)CC1 (stereo unspecified)
inactive: [2] | [4]
active: [1] 5.35 µM

CCCCCCCCCI
inactive: [1] | [2] | [3] | [4]

CCCCC(CC)CN (stereo unspecified)
inactive: [1] | [2] | [3] | [4]

OC[C@H]1O[C@@H](n2cnc3c(=S)nc[nH]c32)[C@H](O)[C@@H]1O
inactive: [3]
active: [1] 2.13 µM

Cc1ccc(Cl)c(Nc2ccccc2C(=O)O)c1Cl
inactive: [1] | [2] | [3] | [4] | [5] | [6]

CN1CCCN=C1COC(=O)C(O)(c1ccccc1)C1CCCCC1 (stereo unspecified)
inactive: [1] | [2] | [3] | [4]

CC(=O)OCC[N+](C)(C)C
inactive: [1] | [2] | [3] | [4]

O=C1c2ccccc2C(=O)C1c1ccc(Br)cc1
inactive: [1] | [2] | [3] | [4]

CCC1CO1 (stereo unspecified)
inactive: [1] | [2] | [3] | [4]

Nc1nnc(-c2ccc([N+](=O)[O-])o2)o1
inactive: [1] | [2] | [3] | [4]

CN1CC(=O)N2[C@H](c3ccc4c(c3)OCO4)c3[nH]c4ccccc4c3C[C@@H]2C1=O
inactive: [1] | [2] | [3] | [4]

CCCCC(CC)COP(=O)(O)O (stereo unspecified)
inactive: [1] | [2] | [3] | [4]

Cc1cccc(O)c1N
inactive: [1] | [2] | [3] | [4]

O=C(O)C[C@H](NC(=O)OCc1ccccc1)C(=O)O
inactive: [1] | [2] | [3] | [4]

COC(=O)c1nc(Cl)c(Cl)nc1N
active: [1] 13.4 µM | [3] 11.9 µM

O=C1c2ccccc2C(=O)N1CCc1noc(-c2ccc(CN3CCCCCC3)s2)n1
inactive: [1] | [2] | [3] | [4]

CN1C(C(=O)Nc2ccccn2)=C(O)c2sccc2S1(=O)=O
inactive: [1] | [2] | [3]
active: [4] 29.8 µM

CN1C(=O)c2ccccc2C1=O
inactive: [1] | [2] | [3] | [4] | [5] | [7] | [8] | [9] | [6]

O=C(/C=C/c1ccccc1)OCCc1ccccc1
active: [4] 2.73 µM
inactive: [1] | [2] | [3]

Cc1cc2c(OCC(CNC(C)(C)C)OC(=O)c3ccccc3)cccc2[nH]1 (stereo unspecified)
inactive: [1] | [2] | [4]

CCOc1cccc(-n2cc(C(=O)N3CCN(c4cc(C(=O)O)c5ccccc5c4)CC3)nc2-c2ccc(C)cc2)c1
inactive: [1] | [2] | [3] | [4]

Clc1cc(Cl)nc(Cl)n1
inactive: [1] | [2] | [3] | [4]

CC(C)=CCC1C(=O)N(c2ccccc2)N(c2ccccc2)C1=O
inactive: [1] | [2] | [3] | [4]

O=c1[nH]ncc2ccccc12
inactive: [1] | [2] | [3] | [4]

Cc1[nH]cnc1CN1CCc2c(c3ccccc3n2C)C1=O
inactive: [1] | [2] | [3] | [4]

CC(C)C=O
inactive: [1] | [2] | [3] | [4]

CCc1ccccc1
inactive: [1] | [2] | [3] | [4]

CCCCCCCCN
inactive: [1] | [2] | [3] | [4]

CC(C)(C)C(=O)C(=O)O
inactive: [1] | [2] | [3] | [4]

c1csc(SSc2cccs2)c1
active: [1] 38.9 µM | [3] 9.69 µM

Cc1ccc(OC(=O)c2ccccc2O)cc1
active: [4] 6.86 µM
inactive: [1] | [2] | [3]

Nc1ncnc2c1ncn2[C@H]1CC[C@@H](CO)O1
inactive: [1] | [2] | [3] | [4]
